Test results from PubChem BioAssay (NCI).
About 79,000 compounds went through this panel and 15% of them were active in at least one assay; those are over-represented in the sample as a whole. The source made the active and inactive calls. Rule as the data show it: active = growth inhibition above about 70%; inactive = the rest.

Tests used:
[1] = NCI Yeast Anticancer Drug Screen. Data for the rad50 strain (AID 155);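 also: 0% = growth of vehicle-only cultures of the same strain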; conditions: S. cerevisiae rad50 strain growth inhibition, active compounds read high
Procedure, shortened: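 DNA repair mutant yeast, compound exposure, growth read-out; inhibition is taken relative to vehicle.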

[2] = NCI Yeast Anticancer Drug Screen. Data for the mec2-1 strain (AID 157); conditions: S. cerevisiae mec2-1 strain, active compounds read high
Procedure, shortened: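 Vehicle-treated cultures served as reference for growth inhibition of compound-exposed mec2-1 yeast.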

[3] = NCI Yeast Anticancer Drug Screen. Data for the sgs1 mgt1 strain (AID 161);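 also: 0% = growth of cultures given vehicle only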; conditions: S. cerevisiae sgs1 mgt1 strain, active compounds read high
Procedure, shortened: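 Inhibition of yeast growth, normalised to vehicle-treated controls, is reported for a strain bearing genetic alterations in DNA damage repair.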

[4] = NCI Yeast Anticancer Drug Screen. Data for the cln2 rad14 strain (AID 165);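 also: 0% = growth equal to vehicle treated cultures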; conditions: S. cerevisiae cln2 rad14 strain, active compounds read high
Procedure, shortened: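 Each compound was tested on cln2 rad14 yeast. Inhibition of growth was calculated against vehicle-exposed controls.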

[5] = NCI Yeast Anticancer Drug Screen. Data for the bub3 strain (AID 167); conditions: S. cerevisiae bub3 mutant strain, active compounds read high
Procedure, shortened: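 In this screen, a yeast mutant lacking normal mitotic checkpoint function is challenged with compound. Relative growth versus vehicle gives the inhibition value.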

[6] = NCI Yeast Anticancer Drug Screen. Data for the mlh1 rad18 strain (AID 175); conditions: S. cerevisiae mlh1 rad18 strain growth inhibition, active compounds read high
Procedure, shortened: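 Vehicle-treated cultures served as the reference for growth inhibition in a yeast strain carrying DNA damage repair alterations exposed to each compound.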

[7] = at 5.0 µM (retest, dose inferred, filed as 0.5)
[8] = at 50.0 µM (retest, dose inferred, filed as 5.0)

Measured: growth inhibition

c1ccc(N/N=C2/CCCC3/C(=N\Nc4ccccc4)CCCC23)cc1 (stereo not given)
inactive: [1]; [7] 3% | [2]; [7] -5% | [2]; at 50.0 µM 65.5% | [3]; [7] 13% | [3]; at 50.0 µM 63.2% | [4]; [7] -11% | [5]; [7] -8% | [5]; at 50.0 µM 9.85% | [6]; [7] 15%
active: [1]; [8] 99% | [1]; at 50.0 µM 98.2% | [2]; [8] 99% | [3]; [8] 99% | [4]; [8] 99% | [4]; at 50.0 µM 73.8% | [5]; [8] 98% | [6]; [8] 99% | [6]; at 50.0 µM 96.1%

CC(C)(C)C(=O)CC(=O)C(F)(F)C(F)(F)C(F)(F)F.CC(C)(C)C(=O)CC(=O)C(F)(F)C(F)(F)C(F)(F)F.CC(C)(C)C(=O)CC(=O)C(F)(F)C(F)(F)C(F)(F)F.[Gd]
active: [1]; [8] 79% | [1]; at 50.0 µM 89.3% | [2]; [8] 85% | [2]; at 50.0 µM 91.4% | [3]; [8] 82% | [3]; at 50.0 µM 90.7% | [4]; [8] 87% | [4]; at 50.0 µM 82.7% | [5]; [8] 96% | [5]; at 50.0 µM 89.2% | [6]; [8] 93% | [6]; at 50.0 µM 88.8%
inactive: [1]; [7] -7% | [2]; [7] -9% | [3]; [7] 3% | [4]; [7] 9% | [5]; [7] -17% | [6]; [7] -7%

COc1ccc(OC)c(/C=C/NC=O)c1
inactive: [1]; [7] -10% | [1]; [8] 10% | [1]; at 50.0 µM -11.4% | [2]; [7] -11% | [2]; [8] -7% | [2]; at 50.0 µM 13.2% | [3]; [7] -12% | [3]; [8] -2% | [3]; at 50.0 µM -6.4% | [4]; [7] -15% | [4]; [8] 5% | [4]; at 50.0 µM 49.2% | [5]; [7] -1% | [5]; [8] -2% | [5]; at 50.0 µM -4.35% | [6]; [7] 5% | [6]; [8] -24% | [6]; at 50.0 µM -0.95%

O=C(CCc1ccccc1)OCC1OC(OC(=O)CCc2ccccc2)C(OC(=O)CCc2ccccc2)C(OC(=O)CCc2ccccc2)C1OC(=O)CCc1ccccc1 (stereo not given)
inactive: [1]; [7] 1% | [1]; [8] 4% | [1]; at 50.0 µM 25.6% | [2]; [7] 0% | [2]; [8] -2% | [2]; at 50.0 µM 21.4% | [3]; [7] -3% | [3]; [8] -22% | [3]; at 50.0 µM 19.7% | [4]; [7] 0% | [4]; [8] -1% | [4]; at 50.0 µM -0.4% | [5]; [7] 2% | [5]; [8] 1% | [5]; at 50.0 µM -6.35% | [6]; [7] -3% | [6]; [8] 3% | [6]; at 50.0 µM 45.4%

CC(N)C1C(C)CC2C3CC=C4CC(O)CCC4(C)C3CCC21C (stereo not given)
active: [1]; [8] 85% | [2]; [8] 74% | [3]; [7] 83% | [3]; at 50.0 µM 74% | [4]; [8] 86% | [5]; [8] 85% | [5]; at 50.0 µM 84.1% | [6]; [8] 86%
inactive: [1]; [7] 50% | [1]; at 50.0 µM 4.45% | [2]; [7] 35% | [2]; at 50.0 µM 25.1% | [3]; [8] -19% | [4]; [7] 49% | [4]; at 50.0 µM 8.3% | [5]; [7] 52% | [6]; [7] 57% | [6]; at 50.0 µM 53.2%
